In PubChem BioAssay (NCATS):
Results filed as inconclusive are left out. Entries that show only a call come without a potency. Active and inactive are the calls of the source. Calls come from the whole dose curve; as a rule, active = well fitted inhibition curve with a large enough effect in the polarisation, with a control signal flat (not every such curve was filed as active); inconclusive = small, poorly fitted or top-dose-only effect, or effect the other way; inactive = flat fitted curve, though single readings scatter; the % refers to the polarisation.

Each compound was assayed against Peptidyl-prolyl cis-trans isomerase NIMA-interacting 1 (Homo sapiens) (UniProt Q13526) (assay: qHTS Validation Assay to Find Inhibitors of Pin1 (AID 504536)). Conditions: Pin1 fluorescence polarization peptide binding assay; series mostly up to 57.5 µM.
Sequence of Peptidyl-prolyl cis-trans isomerase NIMA-interacting 1 (Homo sapiens) (Q13526 whole entry, looked up): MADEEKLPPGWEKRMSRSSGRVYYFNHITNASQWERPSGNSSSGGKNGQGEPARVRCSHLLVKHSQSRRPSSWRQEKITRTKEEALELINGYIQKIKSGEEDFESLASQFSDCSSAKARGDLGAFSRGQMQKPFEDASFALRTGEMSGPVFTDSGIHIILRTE
Outline: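 Fluorescence polarization competition: compounds (titration) displace HiFluor-488-labeled Pin1-1b peptide from Pin1 (0.3 uM final) in pH 7.5 HEPES buffer with DTT, 10 min at room temperature; %Activity normalized to no-enzyme wells, curves fitted.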
`CCOC(=O)c1ncn2c1CN(C)C(=O)c1cc(F)ccc1-2` was tested, and the Potency was “inactive”. For `CC[N+](CC)(CC)CCOc1cccc(OCC[N+](CC)(CC)CC)c1OCC[N+](CC)(CC)CC`, the Potency was “inactive”. With `CN1C2CCC1CC(OC(=O)C(CO)c1ccccc1)C2` (configuration not stated) the Potency was “inactive”. In the case of `COc1ccccc1OCC(O)CN1CCN(CC(=O)Nc2c(C)cccc2C)CC1` (configuration not stated), the Potency is reported as “inactive”. `CNCCCC12CCC(c3ccccc31)c1ccccc12` was tested, and the Potency was “inactive”. For `COc1ccccc1OCCNCC(O)COc1cccc2[nH]c3ccccc3c12` (configuration not stated), the Potency was “inactive”. With `Fc1ccc([C@@H]2CCNC[C@H]2COc2ccc3c(c2)OCO3)cc1` the Potency was “inactive”. For `O=c1c(-c2ccc(O)cc2)coc2cc(O)cc(O)c12`, the Potency was “inactive”. For `NC(=O)OCC(COC(N)=O)c1ccccc1`, the Potency was “inactive”. For `NCCc1cnc[nH]1`, the Potency was “inactive”. In the case of `CC(C)NCC(O)COc1ccc(CCOCC2CC2)cc1` (configuration not stated), the Potency is reported as “inactive”. For `CCC1(c2ccccc2)C(=O)NCNC1=O`, the Potency was “inactive”. In the case of `CC(C)C(=O)Nc1ccc([N+](=O)[O-])c(C(F)(F)F)c1`, the Potency is reported as “inactive”. `CN1C(C(=O)Nc2ccccn2)=C(O)c2ccccc2S1(=O)=O` was tested, and the Potency was “inactive”. For `Cc1cc(C(C)(C)C)cc(C)c1CC1=NCCN1`, the Potency was “inactive”. In the case of `COc1ccc(C2CNC(=O)C2)cc1OC1CCCC1` (configuration not stated), the Potency is reported as “inactive”. With `Cn1ccc2cc3c(cc21)CCN3C(=O)Nc1cccnc1` the Potency was “inactive”. With `O=C1c2c(O)ccc(O)c2C(=O)c2c(NCCNCCO)ccc(NCCNCCO)c21` the Potency was “inactive”. For `CCCNCC(O)COc1ccccc1C(=O)CCc1ccccc1` (configuration not stated), the Potency was “inactive”. For `C[C@H]1c2cccc(O)c2C(O)=C2C(=O)[C@]3(O)C(O)=C(C(N)=O)C(=O)[C@@H](N(C)C)[C@@H]3[C@@H](O)[C@@H]21`, the Potency was “inactive”. `Cc1cn([C@H]2C=C[C@@H](CO)O2)c(=O)[nH]c1=O` was tested, and the Potency was “inactive”. With `OCCN1CCN(CCCN2c3ccccc3Sc3ccc(C(F)(F)F)cc32)CC1` the Potency was “inactive”. For `NC(=O)NO`, the Potency was “inactive”. In the case of `Nc1nnc(-c2cccc(Cl)c2Cl)c(N)n1`, the Potency is reported as “inactive”. With `CN(C)CCC=C1c2ccccc2C=Cc2ccccc21` the Potency was “inactive”. For `Cc1cnc(C(=O)NCCc2ccc(S(=O)(=O)NC(=O)NC3CCCCC3)cc2)cn1`, the Potency was “inactive”. In the case of `O=c1[nH]cc(F)c(=O)[nH]1`, the Potency is reported as “inactive”. `COc1nc(C)nc(Cl)c1NC1=NCCN1` was tested, and the Potency was “inactive”. `NC(CO)C(=O)NNCc1ccc(O)c(O)c1O` (configuration not stated) was tested, and the Potency was “inactive”. With `CC(C(=O)O)c1cccc(C(=O)c2ccccc2)c1` (configuration not stated) the Potency was “inactive”. `Clc1ccc2nsnc2c1NC1=NCCN1` was tested, and the Potency was “inactive”. For `Clc1ccc(C(c2ccccc2Cl)C(Cl)Cl)cc1` (configuration not stated), the Potency was “inactive”.
